The values that follow come from PubChem BioAssay (NCATS).

Assay [1] concerns the target Methanococcus maripaludis chaperonin (MmCpn) (UniProt Q6LX38). Kind of assay: High-Throughput Screening for Modulators of Cytosolic Chaperonin Activity: MmCpn Primary Screen (AID 488978). Further: 0% is about no effect. Summed up: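 ADP formation read by HTRF Transcreener, 665/590 nm emission after 320 nm excitation. Enzyme: archaeal chaperonin at 50 nM final; substrate ATP 30 uM final; 10 min, 37C, after 5 min compound preincubation at RT.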

Assay [2] concerns the target Thyrotropin receptor (Homo sapiens) (UniProt P16473). Nature of the assay: qHTS Assay for Antagonists of the Thyroid Stimulating Hormone Receptor (AID 488980). Further: series mostly up to about 58 µM; 0% is about no effect. Summed up:
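TSHR-HEK293 cells; 70 uM RO 20-1724 PDE inhibitor; compound + EC80 TSH (4 nM final); anti-cAMP cryptate antibody/cAMP-d2 in lysis buffer, 30 min RT; HTRF 665/620 nm read.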
(In qHTS, concentration-response curves come from the screen itself.)

Assay [3] concerns the target Thyrotropin-releasing hormone receptor (Homo sapiens) (UniProt P34981). Nature of the assay: qHTS for Small Molecule Agonists and Allosteric Enhancers of Human TRH Receptor: Validation Screen for Agonists (AID 493127;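 active means calcium activation more than 3 SD above the typical response in the agonist read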;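 further: intracellular calcium rise by fluo-8 fluorescence before TRH EC20 addition; 0% is about no effect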). The settings on record: TRH receptor agonist cell assay; at 2 µM; stronger effect = higher value. Summed up: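 Compound-evoked intracellular calcium release in fluo-8-loaded TRHR cells, read kinetically on FDSS (Ex 480/Em 530, 1 s/cycle) after 23 nL pintool transfer. Agonist phase preceded 10 nM TRH EC20 addition.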

Assay [4] in a line: Nrf2 qHTS screen for inhibitors: Validation (AID 493153; active means well fitted inhibition curve with a large enough effect in the main read-out, with a control signal flat, not every such curve was filed as active). The settings on record: Potency: luciferase luminescence; viability change: measured here: cytotoxicity max response. Summed up: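 Concentration-response on A549 ARE_Fluc reporter cells exposed 18-24 h at 37 C, 5% CO2. Cytotoxicity read first by CellTiter-Fluor fluorescence (Ex 405/Em 525), then Nrf2 inhibition by BugLite luminescence after 15 min.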

The nature of assay [5]: qHTS for Inhibitors of Cell Surface uPA Generation: Validation Assay (AID 493164).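 Further: RAW 264.7 macrophage cells exposed to compound for 18 h; 0% is about no effect.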 Summed up: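 ATP-Lite luminescence read-out: ATP remains high when uPA activity-dependent LF translocation into the cytoplasm is blocked. RAW 264.7 cells, 18 h compound exposure at 37 C; 7-point titration, 2.45 nM to 38.3 uM final.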
Assay [6] addresses Galactokinase (Homo sapiens) (UniProt P51570). Nature of the assay: qHTS Validation Assay for Inhibitors of Human Galactokinase (GALK) (AID 493189). Further: 0% is about no effect. Summed up: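 Luminescence from leftover ATP (Kinase-Glo Plus, 10 min) served as read-out after a 1 h room-temperature reaction of 5 nM GALK, 100 uM galactose and 35 uM ATP at pH8.0.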
A short description of assay [7]: Validation screen for small molecules that induce DNA re-replication in SW480 colon adenocarcinoma cells (AID 504364). Further: 0% is about no effect. A digest of the protocol: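 Image-based DNA content read-out: Hoechst stain 40 min, total nuclear fluorescence intensity (ex 405 nm, em 500-530 nm) after 48 h compound exposure of 250 SW480 cells/well at 37 C, 5% CO2, versus DMSO vehicle.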
Assay [8] concerns the target Peptidyl-prolyl cis-trans isomerase NIMA-interacting 1 (Homo sapiens) (UniProt Q13526). Kind of assay: qHTS Validation Assay to Find Inhibitors of Pin1 (AID 504536; active means well fitted inhibition curve with a large enough effect in the polarisation, with a control signal flat, not every such curve was filed as active; the % refers to the polarisation;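 further: 0% = full Pin1 enzyme wells and -100% = no-enzyme wells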). A digest of the protocol:
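Fluorescence polarization competition: compounds (titration) displace HiFluor-488-labeled Pin1-1b peptide from Pin1 (0.3 uM final) in pH 7.5 HEPES buffer with DTT, 10 min at room temperature; %Activity normalized to no-enzyme wells, curves fitted.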

The target of assay [9] is Phosphoglycerate kinase, glycosomal (Trypanosoma brucei brucei) (UniProt P07378). Kind of assay: qHTS Validation Assay to Find Inhibitors of Phosphoglycerate Kinase (AID 504547).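 Further: control wells lack PGK and mark full inhibition.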 A digest of the protocol:
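Compounds are pinned into the substrate/PGK mixture, and GAPDH (100nM final) is added to start the reaction by producing 1,3-BPG. After 60 minutes at room temperature, Kinase-Glo Plus is added and luminescence is measured 10 minutes later.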

Assay [10] has as its target phosphoglycerate mutase (Leishmania major) (UniProt Q4Q090). Nature of the assay: qHTS Validation Assay to Find Inhibitors of Phosphoglycerate Mutase (AID 504548). Further: series mostly up to about 58 µM; on the % scale 0 is the no-effect control and ±100 the full control effect. The settings on record: Potency: inhibition qHTS. A digest of the protocol:
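Lm PGAM 1.25nM final; 100 mM TEA pH 7.6, 5 mM MgCl2, 0.01% Tween-20; 45 min RT; Kinase-GloPlus, 10 min; end-point luminescence. Enzyme-free wells as negative controls.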

The target in assay [11] is Ubiquitin carboxyl-terminal hydrolase 1 (Homo sapiens) (UniProt O94782). Nature of the assay: Inhibitors of USP1/UAF1: Pilot qHTS (AID 504865). Further: nearly all actives have a fitted effect of over 35% in size. Further: potency means the concentration at half of the fitted maximal effect. A digest of the protocol:
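1nM USP1/UAF1 + cpd, 15 min RT; start w/ Ub-Rho 150nM final; kinetic FL 480/540 nm, 6 reads q60 s. Buffer 50mM HEPES pH 7.8, 0.5mM EDTA, 1mM TCEP, 0.01% Tween-20, 0.1 mg/ml BSA.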

Assay [12] deals with D(1A) dopamine receptor (Homo sapiens) (UniProt P21728). Kind of assay: HTS Assay for Allosteric Agonists of the Human D1 Dopamine Receptor: Primary Screen for Agonists (AID 488981). Further: potency means the concentration at half of the fitted maximal effect. On activation: 0% is about no effect. A digest of the protocol:
(§1)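 Tetracycline-induced HEK293 Trex D1 cells with forced coupling to calcium, loaded with no-wash calcium dye; kinetic fluorescence read 180 s after compound addition for agonism, then a further 180 s after an EC20 dopamine challenge for potentiation.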

The target is the same in assay [13]. Nature of the assay: HTS Assay for Allosteric Agonists of the Human D1 Dopamine Receptor: Primary Screen for Potentiators (AID 488982). Further: potency means the concentration at half of the fitted maximal effect. A digest of the protocol:
as §1

The target is the same in assay [14]. Kind of assay: HTS Assay for Allosteric Agonists of the Human D1 Dopamine Receptor: Primary Screen for Antagonists (AID 488983).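 Further: calcium flux response to an EC80 dopamine challenge measured with no-wash dye; nearly all actives have a fitted effect of over 65% in size.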 Further: potency means the concentration at half of the fitted maximal effect. A digest of the protocol:
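Calcium-flux read-out in inducible HEK293 T-REx cells expressing D1, dye-loaded 30–90 min at room temperature. Kinetic reads: 180 s after compound (agonist phase), then 180 s after an EC80 dopamine challenge.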

Assay [15] is described as follows: Validation screen for small molecules that induce genotoxicity in human embryonic kidney (HEK293T) cells expressing luciferase-tagged ELG1 (AID 493106). Further: 0% is about no effect. Summed up:
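ELG1-luciferase reporter readout (ONE-Glo, 30 min, room temperature) after 16 hr compound treatment at 37 °C of HEK293T cells at 2,000 per well. Rising luminescence flags genotoxic stress.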

Assay [16] is described as follows: qHTS for Inhibitors of ATXN expression: Validation of Cytotoxic Assay (AID 588349). Further: on the % scale 0 is the no-effect control and ±100 the full control effect. A digest of the protocol: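 Cytotoxicity counter-screen: ATP-based luminescent viability (CellTiter Glo) after 72 hr exposure of HEK293 cells to a compound titration at 37 degrees C.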
Assay [17] deals with ATPase family AAA domain-containing protein 5 (Homo sapiens) (UniProt Q96QE3). Nature of the assay: Validation screen for small molecules that inhibit ELG1-dependent DNA repair in human embryonic kidney (HEK293T) cells expressing luciferase-tagged ELG1 (AID 493107).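 Further: series mostly up to about 46 µM; on the % scale 0 is the no-effect control and ±100 the full control effect; inhibitors lower the ELG1-luciferase luminescence signal; nearly all actives have a fitted effect of over 70% in size.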 Summed up: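 Luciferase read-out, ONE-Glo, 30 min at room temperature, follows 16 h co-exposure at 37 C of compound and the DNA-damaging agent 5-fluorouridine. Cells: HEK293T with ELG1-luciferase fusion, 2,000 per well, DMSO as vehicle.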

Records with an inconclusive call do not appear. Calls of active or inactive are those of the source. Unless noted, the call rests on the fitted dose curve; in most records, active means well fitted curve in the direction sought with a large enough effect; inconclusive means small, poorly fitted or top-dose-only effect, or another doubt; inactive means no such curve, though single readings can be large; an effect the other way counts as inactive or inconclusive.

Chain of Peptidyl-prolyl cis-trans isomerase NIMA-interacting 1 (Homo sapiens) (Q13526 whole entry, looked up): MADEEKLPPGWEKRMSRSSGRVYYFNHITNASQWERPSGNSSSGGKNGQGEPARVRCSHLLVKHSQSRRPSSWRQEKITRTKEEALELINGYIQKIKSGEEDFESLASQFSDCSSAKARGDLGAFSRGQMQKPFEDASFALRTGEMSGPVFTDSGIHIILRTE
Chain of phosphoglycerate mutase (Leishmania major) (Q4Q090 1-553): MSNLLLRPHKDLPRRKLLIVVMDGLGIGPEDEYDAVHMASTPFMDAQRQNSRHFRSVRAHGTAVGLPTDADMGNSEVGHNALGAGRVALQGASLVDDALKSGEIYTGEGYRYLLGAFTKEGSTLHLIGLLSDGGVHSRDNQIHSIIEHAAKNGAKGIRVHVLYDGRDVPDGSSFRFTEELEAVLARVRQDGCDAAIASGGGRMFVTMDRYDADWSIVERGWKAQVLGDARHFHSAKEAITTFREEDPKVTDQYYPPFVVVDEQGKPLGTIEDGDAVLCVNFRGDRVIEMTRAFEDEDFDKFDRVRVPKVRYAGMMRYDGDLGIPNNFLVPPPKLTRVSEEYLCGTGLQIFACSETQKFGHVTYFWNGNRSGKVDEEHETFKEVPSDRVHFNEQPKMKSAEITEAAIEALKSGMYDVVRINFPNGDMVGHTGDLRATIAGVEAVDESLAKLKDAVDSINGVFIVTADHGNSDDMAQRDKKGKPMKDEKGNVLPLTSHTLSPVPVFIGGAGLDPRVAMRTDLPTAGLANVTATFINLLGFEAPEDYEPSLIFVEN
Chain of Ubiquitin carboxyl-terminal hydrolase 1 (Homo sapiens) (O94782 whole entry, looked up): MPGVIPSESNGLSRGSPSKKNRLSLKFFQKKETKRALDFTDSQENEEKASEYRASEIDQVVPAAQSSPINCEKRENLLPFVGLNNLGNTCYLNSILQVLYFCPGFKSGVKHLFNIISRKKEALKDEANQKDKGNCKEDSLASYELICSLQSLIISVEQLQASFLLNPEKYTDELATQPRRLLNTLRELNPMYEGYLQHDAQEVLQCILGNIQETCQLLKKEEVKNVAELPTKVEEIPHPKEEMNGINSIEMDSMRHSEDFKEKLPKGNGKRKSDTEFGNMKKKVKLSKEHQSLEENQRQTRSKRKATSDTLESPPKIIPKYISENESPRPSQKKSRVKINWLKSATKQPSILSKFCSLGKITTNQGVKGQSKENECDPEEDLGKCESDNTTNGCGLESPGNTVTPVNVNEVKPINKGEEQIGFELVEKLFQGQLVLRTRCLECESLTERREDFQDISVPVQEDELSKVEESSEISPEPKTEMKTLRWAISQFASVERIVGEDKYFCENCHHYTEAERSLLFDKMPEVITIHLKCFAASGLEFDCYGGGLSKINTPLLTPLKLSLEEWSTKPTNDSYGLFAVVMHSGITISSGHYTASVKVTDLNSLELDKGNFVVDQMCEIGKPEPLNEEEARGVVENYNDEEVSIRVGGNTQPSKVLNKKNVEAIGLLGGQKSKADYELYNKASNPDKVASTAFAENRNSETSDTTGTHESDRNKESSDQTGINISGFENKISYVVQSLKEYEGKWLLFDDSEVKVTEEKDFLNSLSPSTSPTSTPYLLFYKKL
Chain of Phosphoglycerate kinase, glycosomal (Trypanosoma brucei brucei) (P07378 whole entry, looked up): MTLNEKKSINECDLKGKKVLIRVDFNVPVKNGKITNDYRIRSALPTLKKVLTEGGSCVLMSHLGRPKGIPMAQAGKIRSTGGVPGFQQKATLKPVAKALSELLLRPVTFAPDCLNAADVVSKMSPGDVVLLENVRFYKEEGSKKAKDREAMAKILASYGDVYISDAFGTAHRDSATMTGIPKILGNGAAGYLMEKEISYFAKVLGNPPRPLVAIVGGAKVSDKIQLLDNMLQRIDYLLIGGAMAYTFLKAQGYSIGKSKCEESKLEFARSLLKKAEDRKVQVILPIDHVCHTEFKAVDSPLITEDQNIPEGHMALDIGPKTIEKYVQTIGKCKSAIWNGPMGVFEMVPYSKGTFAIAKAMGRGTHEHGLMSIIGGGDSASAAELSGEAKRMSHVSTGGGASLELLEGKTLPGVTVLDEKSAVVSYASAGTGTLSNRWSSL
Chain of Methanococcus maripaludis chaperonin (MmCpn) (Q6LX38 1-543): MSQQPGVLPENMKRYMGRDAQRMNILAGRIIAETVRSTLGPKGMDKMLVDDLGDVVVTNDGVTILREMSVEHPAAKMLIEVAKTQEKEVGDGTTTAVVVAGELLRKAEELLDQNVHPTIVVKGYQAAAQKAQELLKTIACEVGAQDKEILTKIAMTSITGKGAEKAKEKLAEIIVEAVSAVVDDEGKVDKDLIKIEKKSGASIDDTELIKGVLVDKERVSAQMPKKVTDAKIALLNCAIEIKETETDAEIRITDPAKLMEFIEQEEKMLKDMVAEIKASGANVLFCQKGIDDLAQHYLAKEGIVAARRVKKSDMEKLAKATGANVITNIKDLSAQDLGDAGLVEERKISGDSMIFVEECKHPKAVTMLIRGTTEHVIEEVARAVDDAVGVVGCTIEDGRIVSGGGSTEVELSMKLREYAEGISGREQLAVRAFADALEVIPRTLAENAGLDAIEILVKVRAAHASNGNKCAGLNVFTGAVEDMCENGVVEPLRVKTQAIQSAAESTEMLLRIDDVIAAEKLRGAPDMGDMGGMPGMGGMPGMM
Chain of D(1A) dopamine receptor (Homo sapiens) (P21728 whole entry, looked up): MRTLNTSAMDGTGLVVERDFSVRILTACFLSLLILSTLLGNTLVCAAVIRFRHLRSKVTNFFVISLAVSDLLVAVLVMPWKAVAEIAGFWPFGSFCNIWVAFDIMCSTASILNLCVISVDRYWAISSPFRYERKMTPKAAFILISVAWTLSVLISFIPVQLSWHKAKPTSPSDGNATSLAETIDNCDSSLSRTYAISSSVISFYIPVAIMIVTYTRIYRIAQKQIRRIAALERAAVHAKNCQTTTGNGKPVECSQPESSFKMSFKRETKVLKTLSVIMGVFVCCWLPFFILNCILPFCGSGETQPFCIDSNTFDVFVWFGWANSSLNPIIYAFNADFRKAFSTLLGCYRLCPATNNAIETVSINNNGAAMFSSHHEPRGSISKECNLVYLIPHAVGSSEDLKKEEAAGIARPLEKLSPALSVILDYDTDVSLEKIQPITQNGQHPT
Chain of Thyrotropin receptor (Homo sapiens) (P16473 whole entry, looked up): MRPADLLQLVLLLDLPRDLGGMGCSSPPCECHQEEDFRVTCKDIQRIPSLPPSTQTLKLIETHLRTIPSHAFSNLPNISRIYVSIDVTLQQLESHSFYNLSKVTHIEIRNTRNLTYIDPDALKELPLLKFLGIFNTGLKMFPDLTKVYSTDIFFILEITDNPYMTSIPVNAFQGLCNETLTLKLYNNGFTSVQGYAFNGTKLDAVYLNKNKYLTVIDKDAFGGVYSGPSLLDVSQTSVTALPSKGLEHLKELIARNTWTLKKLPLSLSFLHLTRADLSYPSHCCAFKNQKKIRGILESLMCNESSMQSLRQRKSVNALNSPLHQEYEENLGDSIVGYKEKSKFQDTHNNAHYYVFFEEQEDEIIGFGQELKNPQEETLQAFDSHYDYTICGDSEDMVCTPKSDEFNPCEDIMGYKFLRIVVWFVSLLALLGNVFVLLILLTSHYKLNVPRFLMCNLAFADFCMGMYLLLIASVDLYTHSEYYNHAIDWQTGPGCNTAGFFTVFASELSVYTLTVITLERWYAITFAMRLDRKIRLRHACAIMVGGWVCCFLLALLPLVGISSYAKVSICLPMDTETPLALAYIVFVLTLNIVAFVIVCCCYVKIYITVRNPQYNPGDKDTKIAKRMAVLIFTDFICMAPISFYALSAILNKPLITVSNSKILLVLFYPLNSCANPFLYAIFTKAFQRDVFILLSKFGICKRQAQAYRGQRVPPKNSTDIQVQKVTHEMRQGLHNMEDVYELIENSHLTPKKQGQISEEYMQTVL
Chain of Thyrotropin-releasing hormone receptor (Homo sapiens) (P34981 whole entry, looked up): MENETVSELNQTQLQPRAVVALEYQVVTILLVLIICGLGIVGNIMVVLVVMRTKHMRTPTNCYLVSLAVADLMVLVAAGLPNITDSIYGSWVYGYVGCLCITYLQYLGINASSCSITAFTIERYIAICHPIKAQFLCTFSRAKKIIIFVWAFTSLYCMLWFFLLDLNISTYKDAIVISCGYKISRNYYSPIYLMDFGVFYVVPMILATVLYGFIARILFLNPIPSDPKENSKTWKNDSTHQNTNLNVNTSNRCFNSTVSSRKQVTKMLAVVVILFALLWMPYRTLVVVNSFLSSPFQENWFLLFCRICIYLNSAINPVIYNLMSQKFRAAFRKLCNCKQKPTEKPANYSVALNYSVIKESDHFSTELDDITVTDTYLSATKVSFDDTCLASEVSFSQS
Chain of Galactokinase (Homo sapiens) (P51570 whole entry, looked up): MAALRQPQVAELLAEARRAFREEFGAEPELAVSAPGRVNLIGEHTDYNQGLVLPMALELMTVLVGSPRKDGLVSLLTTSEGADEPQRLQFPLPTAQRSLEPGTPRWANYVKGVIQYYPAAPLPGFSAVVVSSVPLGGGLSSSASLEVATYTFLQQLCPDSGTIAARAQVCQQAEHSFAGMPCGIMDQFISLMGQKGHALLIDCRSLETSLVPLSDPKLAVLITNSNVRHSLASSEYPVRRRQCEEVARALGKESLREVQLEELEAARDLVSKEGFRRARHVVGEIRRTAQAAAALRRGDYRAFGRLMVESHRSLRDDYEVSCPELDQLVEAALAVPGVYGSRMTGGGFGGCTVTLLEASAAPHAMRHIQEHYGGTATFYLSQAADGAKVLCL

Consider `CC(C)(C)c1ccc(S(=O)(=O)/C=C/C#N)cc1`, for which the result in assay [1], in [2] and in assay [5] was inactive. In addition, the activation in assay [3] was 7.44% (inactive). Also, the Potency entry in [4], in assay [6], in assay [7], in [8], in assay [9] and in assay [10] was “inactive” in each case. Further, the Potency result in assay [11] was “inactive”. The viability change in [4] came to 4.47%.
For the molecule `CCNC(=O)[C@H]1O[C@@H](n2cnc3c(N)nc(NCCc4ccc(CCC(=O)O)cc4)nc32)[C@H](O)[C@@H]1O`, the molecule was called inactive in [1]. Also, the Potency result in [12], in [13], in assay [14], in [15], in assay [9] and in assay [10] was “inactive” throughout. The Potency entry in assay [11] and in [16] was “inactive” throughout.
For the molecule `O=P(O)(O)C(Cl)(Cl)P(=O)(O)O`, the result in [1] and in assay [5] was inactive. In addition, the Potency result in assay [12], in assay [13], in assay [14], in assay [15], in [17] and in [4] was “inactive” in each case. Moreover, the Potency result in assay [9], in assay [10] and in assay [16] was “inactive” each time. Also, the viability change in [4] was 4.97%.
As to `C[N+]1(C)C2CC(OC(=O)[C@H](CO)c3ccccc3)CC1C1OC12` (stereo not given in full), the molecule was called inactive in [1] and in assay [5]. Also, the Potency entry in [12], in assay [13], in [14], in [15], in [17] and in assay [8] was “inactive” each time. Moreover, the Potency result in [9], in assay [10], in assay [11] and in [16] was “inactive” throughout.
Turning to `Cc1ccc(S(=O)(=O)/C=C/C#N)cc1`, the result in assay [1] was inactive. The Potency entry in [12], in [13], in assay [9] and in [11] was “inactive” each time. The Potency in assay [14] was 12.6 µM (active).
For the molecule `CN1CC(=O)N/C1=N/C(=O)Nc1cccc(Cl)c1`, the outcome in [1] and in assay [5] was inactive. Moreover, the Potency entry in [12], in assay [13], in [14], in [15], in [8] and in assay [9] was “inactive” in each case. The Potency result in [10], in assay [11] and in assay [16] was “inactive” each time.
For `Nc1ncnc2c1ncn2[C@@H]1O[C@H](COP(=O)(O)CP(=O)(O)OP(=O)(O)O)[C@@H](O)[C@H]1O`, the molecule was classed as inactive in [1]. The Potency entry in assay [12], in assay [13], in [14], in assay [15], in assay [4] and in assay [9] was “inactive” throughout. For the same molecule, the Potency entry in [11] and in assay [16] was “inactive” in each case. Also, the viability change in [4] was -5.53%.
For `Cn1cc(C2=C(c3ccc(Cl)cc3Cl)C(=O)NC2=O)c2ccccc21`, the call in assay [1], in assay [2] and in assay [5] was inactive. Moreover, the Potency was 14.1 µM (active) in assay [12] and 23.8 µM (active) in [11]. Besides, the Potency result in assay [14], in assay [15], in assay [4], in assay [6], in [7] and in assay [9] was “inactive” throughout. Besides, the Potency entry in [10] and in [16] was “inactive” throughout. The activation in [3] is 29.6% (inactive). The viability change in assay [4] is -10.9%.
As for `CC[C@@H](C)[C@H]1O[C@]2(CC[C@H]1C)C[C@@H]1C[C@@H](CC=C(C)[C@@H](O[C@H]3C[C@H](OC)[C@@H](O[C@H]4C[C@H](OC)[C@@H](O)[C@H](C)O4)[C@H](C)O3)[C@@H](C)C=CC=C3CO[C@@H]4[C@H](O)C(C)=C[C@@H](C(=O)O1)[C@]34O)O2`, the molecule was called inactive in assay [1] and in assay [5]. Moreover, the Potency result in [12], in assay [14], in [15], in assay [8] and in assay [9] was “inactive” throughout. Besides, the Potency in assay [13] was 2.06 µM (active).
